In the supplement of paper PMC10681739:

Legend:
ETS1 [1] = target: T1, ETS1 (UniProt P14921); assay: ETS1 binding intensity (PBM fluorescence), ETS1 alone (arbitrary fluorescence units); higher = stronger binding; conditions: ETS1 concentration 1 nM; RUNX1 concentration 0 nM
T1 sequence: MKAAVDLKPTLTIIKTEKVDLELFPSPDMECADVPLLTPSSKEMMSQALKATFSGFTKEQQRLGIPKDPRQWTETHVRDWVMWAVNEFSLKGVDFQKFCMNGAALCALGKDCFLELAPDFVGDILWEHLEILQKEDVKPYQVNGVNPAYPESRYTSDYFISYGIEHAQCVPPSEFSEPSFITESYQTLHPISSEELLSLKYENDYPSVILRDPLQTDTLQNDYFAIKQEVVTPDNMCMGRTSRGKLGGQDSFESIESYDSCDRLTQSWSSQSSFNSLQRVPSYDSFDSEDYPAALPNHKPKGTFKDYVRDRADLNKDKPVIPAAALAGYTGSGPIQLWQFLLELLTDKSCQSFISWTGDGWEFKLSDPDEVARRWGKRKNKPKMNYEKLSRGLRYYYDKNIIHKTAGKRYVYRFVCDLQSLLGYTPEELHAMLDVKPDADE

RUNX1 [2] = target: RUNX1 (UniProt Q01196); assay: RUNX1 binding intensity (PBM fluorescence), RUNX1 alone (arbitrary fluorescence units); higher = stronger binding; conditions: RUNX1 concentration 2 nM; ETS1 concentration 0 nM
Experimental: (§1)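 Cooperative gcPBM on 36-bp genomic probes with neighbouring ETS1 and RUNX1 sites. Recombinant human RUNX1 (2 nM) was incubated alone or with ETS1 (25 nM) and detected with anti-RUNX1 antibody plus Alexa488 secondary. Values are medians over 4 replicate spots; the RUNX1+ETS1 data were normalised to the RUNX1-only data. The probes sit in constant array flanks that are not printed.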

ETS1 [3] = target: T1, ETS1; assay: ETS1 binding intensity (PBM fluorescence) in presence of RUNX1, normalised to ETS1-only experiment (arbitrary fluorescence units); higher = stronger binding; conditions: ETS1 concentration 1 nM; RUNX1 concentration 25 nM
RUNX1 [4] = target: RUNX1 (UniProt Q01196); assay: RUNX1 binding intensity (PBM fluorescence) in presence of ETS1, normalised to RUNX1-only experiment (arbitrary fluorescence units); higher = stronger binding; conditions: RUNX1 concentration 2 nM; ETS1 concentration 25 nM
Experimental: as §1
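Throughout, for RUNX1 binding intensity (PBM fluorescence) in presence of ETS1, normalised to RUNX1-only experiment: Full-length recombinant human ETS1 or RUNX1 bound to double-stranded 36-bp genomic probes on microarrays, detected by protein-specific primary antibody and Alexa488 secondary, spot fluorescence as median of four replicate spots.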
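Throughout, for RUNX1 binding intensity (PBM fluorescence), RUNX1 alone: Full-length recombinant human RUNX1 bound to double-stranded 36-bp genomic probes on a high-density microarray, scored as Alexa488 fluorescence per spot via anti-RUNX1 antibody, median of four replicate spots.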

Sequence of RUNX1 (Q01196 whole entry): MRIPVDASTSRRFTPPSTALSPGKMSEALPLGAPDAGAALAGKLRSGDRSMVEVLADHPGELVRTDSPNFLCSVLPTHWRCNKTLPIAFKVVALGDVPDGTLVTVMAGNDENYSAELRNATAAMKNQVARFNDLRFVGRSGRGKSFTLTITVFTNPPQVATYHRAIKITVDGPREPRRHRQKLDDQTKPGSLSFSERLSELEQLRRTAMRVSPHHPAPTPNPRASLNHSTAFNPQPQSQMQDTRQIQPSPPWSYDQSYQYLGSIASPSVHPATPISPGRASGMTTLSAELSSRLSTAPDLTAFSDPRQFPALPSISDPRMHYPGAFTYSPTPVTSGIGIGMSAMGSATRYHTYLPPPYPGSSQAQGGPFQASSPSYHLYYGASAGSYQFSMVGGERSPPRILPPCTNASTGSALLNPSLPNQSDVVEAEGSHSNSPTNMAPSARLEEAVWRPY

Sequence | ETS1 binding intensity (ETS1 [1]) | RUNX1 binding intensity (RUNX1 [2]) | ETS1 binding intensity (ETS1 [3]) | RUNX1 binding intensity (RUNX1 [4])
TGGTGCCAAACATCCGCTAGCCACAGAAAAACCGAC | 778 | 826 | 1170 | 1640
CTTCAAAGTCAGGAAACCGTTAAACCACACTGCATC | 716 | 1100 | 1910 | 1360
GAGACAGGAAATGTAGACTTGAGTCCTGTGGTAAAC | 1910 | 739 | 6740 | 1260
AAGGCAAACAGGAAATCATAACCACAAACCAGGAAC | 2960 | 2880 | 25500 | 21700
GCGGGAAAAGGGAAGTTTGCGGGAGGTCAAATCCAC | 563 |  | 550 | 968
GATCTTCCTGCAACCCCCCGAGACAACCACCGAACA | 854 |  | 887 | 1400
GGCTGCGACTTCCGGACTGCTCCTGGCCGCAGGGGG | 2070 |  | 2500 | 1370
AAAAAGCCGGATGTGAAGGCTGTGGTTCTCAACCCG | 2880 | 745 | 6480 | 1310
ACCAGCAACGGAAATCAGATCTCTTGTGGTTATTAT | 1480 | 994 | 7160 | 1680
GGAGCAAGGATGACAGGATGTGGCTTAGGGGGAGGC | 5020 | 708 | 7820 | 1000
ATCTTCAGGAAGCGGTATCAACCTGAAAACCACCAC | 561 | 772 | 870 | 1250
GCGCAAGGATCCGGTTTGTTGTGGTGTGGGGAGGGG | 517 | 814 | 503 | 1070
CAGGTTGTTGAGGATGTGGAGAAACCGCAACCTCGT | 581 |  | 7360 | 6690
TCTGTGAAAAAGGATGTGCGGTTATGGAGGAGAACT | 970 | 1210 | 3460 | 1930
CACCTCAGCTTCCTGTGTAGCTGGGACCACAGGCAT | 687 |  | 888 | 1560
AAGTGGAGAGCGGAAGTGAGCTGTGGGTGACTGCAG | 6780 |  | 8400 | 1240
CAAGAGCCGGAAGTCCCTTGTGCCGCAGTCCTTCCC | 5720 |  | 6680 | 1510
